VACV mCherry inh: qHTS for Stage-Specific Inhibitors of Vaccinia Orthopoxvirus: mCherry Reporter Primary qHTS; 310,000 tested, 0.63% active; Potency, µM (doses to about 36.5 µM), for the others: at the highest dose activity change, negative = inhibition, actives largely listed as inhibitors; Vaccinia virus mCherry reporter infection, fluorescence; AID 720579, 2013; calls by dose curve; tested in A549 cells; further: nearly all actives have a fitted effect of over 35% in size
HCV inh: qHTS Assay for Inhibitors of Hepatitis C Virus (HCV); Huh7.5.1 HCVcc-Cre infection, luciferase reporter, 44 h; Potency, µM (titrated, usually from 41.8 µM), inactives show at the top dose activity change, negative = inhibition, most hits filed as inhibitors; 340,000 tested, 3.4% active; AID 651820, 2012; active means well fitted inhibition curve with a large enough effect; inconclusive means small, poorly fitted or top-dose-only effect, or another doubt; inactive means no such curve, though single readings can be large or run the other way
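Cells seeded at 1,000/well and cultured 4 h, then compounds added followed by HCVcc-Cre virus (~0.5 moi). After 44 h further culture, luciferase substrate was added, plates held 15 min at room temperature, and luminescence read for 15 sec.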
Vaccinia Venus: qHTS for Stage-Specific Inhibitors of Vaccinia Orthopoxvirus: Venus Reporter Primary qHTS; Vaccinia virus Venus reporter expression, fluorescence; Potency, µM (series often up to 36.5 µM), for the others: top-dose activity change, negative = inhibition, hits mostly inhibitors; 330,000 tested, 0.46% active; AID 720580, 2013; calls by dose curve; tested in A549 cells; further: nearly all actives have a fitted effect of over 30% in size
An asterisk follows results filed as active; i = inactive; ? = inconclusive; nt = no result shown. Most compounds without a hit are left out; they make up all but 3.3% or so of the library. On the % scale 0 is the no-effect control and ±100 the full control effect; potency means the concentration at half of the fitted maximal effect.

SMILES	VACV mCherry inh	HCV inh	Vaccinia Venus
C=CC[C@@H](CC(=O)N(CCO)Cc1ccccc1)C(=O)N[C@H](COC(=O)[C@@H](CC=C)CC(=O)OC(C)(C)C)Cc1ccccc1	i	?	-13.3%
CCOC(=O)CN(C)C(=O)c1cnn(-c2ncc3c(n2)-c2ccccc2CCC3)c1C	-9.1%	nt	-7.8%
Cc1nc2ncnn2c(C)c1Cc1c(Cl)cccc1Cl	i	-6.8%	-10.6%
Cc1ccccc1Nc1nc(N)nc(CSc2ccc(F)cc2)n1	nt	-9.0%	nt
CCOC(=O)c1[nH]c2ccc(OC)cc2c1NC(=S)N1CCN(c2ccc(F)cc2)CC1	-11.2%	-12.3%	-16.1%
Cn1nc(C(C)(C)C)c([N+](=O)[O-])c1C(=O)Nc1ccc(Br)cc1	nt	12.6µM*	nt
COc1ccc(CCNC(=O)CN2C(=O)COc3ccccc32)cc1OC	-4.1%	nt	-2.1%
COc1cc(OC)c(N(C)C(=O)c2sc3nc4n(c(=O)c3c2C)CCCCC4)cc1Cl	-6.5%	nt	-8.6%
COC(=O)c1cc(S(=O)(=O)NCC2CCN(Cc3cc(C)ccc3C)CC2)c[nH]1	?	-15.1%	-5.1%
COc1cccc(/C=N/NC(=O)c2ccc3nc[nH]c3c2)c1O	?	12.1%	-3.1%
COc1ccc(C#Cc2ccc3c(=O)c4ccccc4n(C)c3c2)cc1	-24.9%	2.2%	?
CN(CCOc1ccc(Cl)cc1)C(=O)c1cccc(S(=O)(=O)N2CCN(Cc3ccccc3)CC2)c1	nt	2.51µM*	nt
Cc1ccc(NC(=O)c2cccc(S(=O)(=O)N3CCN(C)CC3)c2)cc1F	i	12.6µM*	-1.7%
COc1ccc(NC(=O)c2ccco2)cc1NC(=O)c1cc(Br)ccc1Cl	i	nt	-20.0%
O=C(Nc1cccc(S(=O)(=O)N2CCCCCC2)c1)c1cncc(Br)c1	?	11.2µM*	-19.8%
O=C(CN1CCN(C(=O)c2ccccc2)CC1)Nc1cccc(S(=O)(=O)N2CCCC2)c1	-15.2%	-11.0%	-14.2%
CCOCCCn1cc(C(=O)c2cc(Br)ccc2O)cc(C#N)c1=O	-15.8%	-18.3%	18.0%
CSc1ccc(CCNC(=O)Cn2ncc3c(=O)oc4ccccc4c32)cc1	-11.9%	nt	-2.2%
Cc1cc(C(=O)NCC2CCC3(CCN(Cc4ccccc4C)CC3)O2)n(C)n1 (stereo not drawn)	-4.2%	nt	-11.4%
CC(C)c1c(C(=O)N/N=C/c2ccc3c(c2)OCO3)nnn1-c1nonc1N	nt	-8.6%	nt
CC1CC(C)CN(CCCNC(=O)c2ccc3nc(N4CCOCC4)sc3c2)C1 (stereo not drawn)	11.9%	-18.3%	4.5%
Cc1ccc(C)c(NC(=O)CN(C)C(=O)c2cccc(S(=O)(=O)N3CCN(Cc4ccccc4)CC3)c2)c1	-2.5%	5.62µM*	-16.1%
O=C(O)c1ccc(NC(=O)c2ccccc2NC(=O)c2ccccc2Br)cc1	-9.9%	12.0%	-5.3%
Cc1ccc(OCC(O)Cn2c(=N)n(CCN3CCCCC3)c3ccccc32)cc1 (stereo not drawn)	-26.7%	2.51µM*	-25.6%
CCOC(=O)N1CCN(C(=O)CSc2nnc(-c3cccc(Cl)c3)o2)CC1	5.62µM*	0.5%	?
SMILES	VACV mCherry inh	HCV inh	Vaccinia Venus
C=CCn1c(SCC(=O)c2cc(C)n(C(C)COC)c2C)nc2sc(C)c(C)c2c1=O (stereo not drawn)	nt	10µM*	nt
O=C(Nc1nc(-c2ccc(S(=O)(=O)N3CCOCC3)cc2)cs1)c1ccccc1	-21.2%	7.94µM*	-20.7%
Cc1ccc2[nH]c3nc(N/N=C/c4cccc(O)c4)nnc3c2c1	-12.5%	4.7%	-3.3%
O=C(NCc1ccc2c(c1)OCO2)c1ccc(CS(=O)Cc2cccc(Cl)c2)o1 (stereo not drawn)	-3.9%	-18.7%	-22.2%
Cc1c(C(=O)NCC2CC2)sc2ncnc(NCCN3CCCCC3)c12	i	nt	-1.5%
COC(=O)c1[nH]c2cc(OC)ccc2c1NC(=O)c1c(F)cccc1F	nt	12.6µM*	nt
CCN(CC)CCNC(=O)c1ccc(CSc2nc3ccncc3n2Cc2cccc(F)c2)cc1	-2.2%	nt	-6.9%
O=C(NNc1ccccc1)c1ccccc1	-10.5%	-2.3%	-17.1%
CCc1cc2c(=O)c(-c3ccc4c(c3)OCCO4)coc2c(CN2CCCCC2C)c1O (stereo not drawn)	-22.1%	6.31µM*	-5.3%
Clc1ccc(Oc2nc3ccccc3n3cccc23)cc1	nt	?	-11.9%
O=C(Cc1ccc(OCCCCc2ccccc2)cc1)NO	-21.0%	nt	-15.6%
COC(=O)CNC(=O)c1cnn(-c2ncc3c(n2)-c2ccccc2CCC3)c1C1CC1	-13.5%	nt	2.6%
CCS(=O)(=O)c1ccc2oc(SCC(=O)NCCc3ccccc3)nc2c1	12.6µM*	7.1%	?
O=C(Nc1cccnc1Cl)c1cnn2c1NC(=C1CC1)C=C2C(F)F	-18.0%	nt	-20.8%
COc1cccc(/C=N/NC(=O)c2cc3c(OC)ccc(OC)c3[nH]2)c1O	?	2.51µM*	?
Cc1ncc2c(c1CNC(=O)c1cncs1)CCN(C(=O)c1ccsc1)C2	-13.6%	nt	-8.7%
O=C(NCc1cccc(C(F)(F)F)c1)c1ccc2c(c1)OCO2	nt	-7.7%	nt
COc1ccc(NC(=O)CSc2n[nH]c(=O)n2C2CC2)cc1OC	nt	19.0%	nt
